Only some compounds are listed: those with a hit (about 9.3% of all), similar ones and a draw of the others.
NPC1 promoter act – activates the NPC1 promoter. Huh7 NPC1 promoter luciferase reporter, 24 h. Potency, µM (doses to about 9.22 µM), for inactives: at the highest dose activation, actives largely listed as activators. 320,000 compounds, 2.4% hits. AID 485313; also: % of control where 0% means no effect; nearly all actives have a fitted effect of over 60% in size
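In 1536-well qHTS, Huh7 cells harboring an NPC1 promoter–luciferase construct received compound for 24 h; activation was quantified by luminescence following luciferase reagent addition.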
Rab9 prom act – activators of Rab9 promoter; Huh7 Rab9 promoter-luciferase reporter, luminescence, 24 h; Potency, µM (doses to about 9.22 µM), for inactives: at the top dose activation, negative = inhibition, usual class: activators; 320,000 compounds, 2.8% hits; also: % of control where 0% means no effect; nearly all actives have a fitted effect of over 60% in size
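Huh7 cells stably carrying Rab9 promoter–luciferase reporter, plated 1500 cells/well, compound added after 2 h and incubated 24 h at 37 °C; luciferase luminescence then read after 10 min with detection reagent.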
FLuc counter – counter-screen for miR-21 project: firefly luciferase inhibitors or activators; P08659; purified FLuc, Km substrates, luminescence inhibition; Potency, µM (series often up to 57.5 µM), for inactives: top-dose activity change, negative = inhibition, usual class: inhibitors; 360,000 compounds, 6.9% hits; AID 588342;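 also: plate controls were vehicle for no effect and reference inhibitor for full effect; nearly all actives have a fitted effect of over 55% in size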
Target sequence (P08659 whole entry, looked up): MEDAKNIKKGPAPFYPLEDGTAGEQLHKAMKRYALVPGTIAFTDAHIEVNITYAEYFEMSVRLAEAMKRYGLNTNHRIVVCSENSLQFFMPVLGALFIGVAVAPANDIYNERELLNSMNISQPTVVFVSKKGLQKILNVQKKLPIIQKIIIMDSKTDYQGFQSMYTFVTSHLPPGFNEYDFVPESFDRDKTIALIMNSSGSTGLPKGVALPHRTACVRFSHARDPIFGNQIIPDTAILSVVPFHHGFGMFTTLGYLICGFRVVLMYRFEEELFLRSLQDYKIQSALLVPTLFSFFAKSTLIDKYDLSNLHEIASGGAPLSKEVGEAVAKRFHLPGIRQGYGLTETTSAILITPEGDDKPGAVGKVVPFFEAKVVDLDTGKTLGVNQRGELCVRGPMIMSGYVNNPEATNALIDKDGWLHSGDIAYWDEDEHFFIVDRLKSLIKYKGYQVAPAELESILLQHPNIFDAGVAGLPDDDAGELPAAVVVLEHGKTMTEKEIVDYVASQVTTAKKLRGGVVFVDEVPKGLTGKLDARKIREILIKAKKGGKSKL
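Biochemical qHTS of compounds, final roughly 60 µM downward over six points, against 10 nM purified firefly luciferase using Km concentrations of substrates (10 uM D-luciferin, 10 uM ATP) in Tris acetate pH 7.5 buffer; luminescence output.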
ELG1 genotoxic – inducers of genotoxicity in HEK293T ELG1-luciferase cells; HEK293T ELG1-luciferase reporter, luminescence, 16 h; AID 504466; 330,000 compounds, 1.3% hits; Potency, µM (highest dose often 46 µM), without a hit: top-dose activity change, positive = activation, actives largely listed as activators; also: % of control where 0% means no effect; nearly all actives have a fitted effect of over 60% in size
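ELG1-luciferase HEK293T cells, 2,000/well; compound pinned in; 16 hr, 37 °C, 5% CO2; ONE-Glo, 30 min RT; luminescence on CCD imager.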
ELG1 DNA repair – blocks ELG1-dependent DNA repair in HEK293T cells | HEK293T ELG1-luciferase reporter, luminescence, 16 h; DNA damage induced by 5-fluorouridine | Potency, µM (top dose mostly 46.1 µM), for the others: at the top dose activity change, negative = inhibition, most hits filed as inhibitors | 330,000 compounds, 2.3% hits | AID 504467; also: % is scaled to controls: 0 for no effect and ±100 for the full control effect; nearly all actives have a fitted effect of over 55% in size
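5-Fluorouridine DNA damage + compound/DMSO, 2,000 cells/well, 16 h, 37 °C/5% CO2. ONE-Glo, 30 min RT, luminescence. Readout = decrease in reporter signal.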
SMN2 splice enh – enhancers of SMN2 splice variant expression | HEK293 SMN2-luciferase splicing reporter, luminescence, 30-36 h | Potency, µM (doses to about 46.1 µM), for inactives: at the top dose activity change, positive = activation, actives largely listed as activators | 210,000 compounds, 2.8% hits; also: % of control where 0% means no effect; nearly all actives have a fitted effect of over 55% in size
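HEK293 cells carry an SMN2 […]–luciferase reporter in which exon 7 inclusion puts luciferase in frame. Cells were plated 10-12 h before compound addition, then incubated 30-36 h at 37C. ONE-Glo luminescence was read; sodium butyrate at 4.5 mM final served as control.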
* = called active by the depositor; u = inconclusive; x = not tested or not shown. Calls follow the shape of the dose curve; as a rule, active = well fitted curve in the direction sought with a large enough effect; inconclusive = small, poorly fitted or top-dose-only effect, or another doubt; inactive = no such curve, though single readings can be large; an effect the other way counts as inactive or inconclusive. Potency is read from the fitted curve at half-maximal effect.

SMILES	NPC1 promoter act	Rab9 prom act	FLuc counter	ELG1 genotoxic	ELG1 DNA repair	SMN2 splice enh
CCOC(=O)N1CCN(C(=O)CSc2nc3c([nH]c4ccccc43)c(=O)n2C)CC1	-2%	1%	-1%	u	2.6µM*	5%
Cc1cc(NC(=O)C2CC2)n(-c2nc3ccccc3s2)n1	-1%	18%	15µM*	7%	0%	0%
Cc1ccc(Cl)cc1-n1nnc(-c2nsc(NC(=O)c3ccccc3Cl)n2)c1C	x	x	12µM*	x	x	-25%
CCn1c(SCC(=O)c2ccc3c(c2)OCCO3)nnc1C(C)C	u	u	u	3%	18%	21%
O=C(O)c1cc(-c2ccccc2)n[nH]1	-1%	0%	-11%	1%	u	-1%
O=C(O)CCCc1nc2ccccc2s1	-1%	-1%	u	3%	0%	u
S=c1[nH]c(-c2ccccc2)cn1/N=C/c1ccccc1Br	29%	25%	13µM*	-4%	6%	5%
N/C(=N\OC(=O)c1ccco1)c1ccccc1	21%	9%	6.7µM*	u	u	22µM*
CC(=O)Nc1nc2cc3c(cc2s1)OCCO3	1.6µM*	1.4µM*	7.6µM*	u	u	x
O=C(Nc1nnc(-c2cccs2)o1)c1ccc(S(=O)(=O)N2CCOCC2)cc1	-14%	-7%	-12%	-17%	21µM*	-44%
C#CCSc1nncn1C(=O)/C=C/c1ccccc1	-4%	0%	19µM*	1%	u	-6%
Cc1ccc(Cl)c(Cn2cnc3c(cnn3C(C)(C)C)c2=O)c1F	-4%	-4%	u	-1%	0%	x
Cc1ccc(-c2cc(NC(=O)c3ccccc3[N+](=O)[O-])n[nH]2)cc1	2%	4%	u	3%	12%	x
CCN(CC)C(=O)CSc1nc2ccc(NC(=O)CSc3nccn3C)cc2s1	9%	1%	19µM*	-5%	21µM*	-41%
O=c1c2cnn(-c3ccccc3)c2ncn1Cc1cccnc1	2%	-7%	-2%	-7%	-6%	-10%
O=C(O/N=C/c1ccc2c(c1)OCO2)c1ccccc1Cl	5%	5%	0.95µM*	2%	20%	3%
COc1ccc(-c2nc(CS(=O)CC(=O)NC3CCCc4ccccc43)c(C)o2)cc1OC (stereo not given)	2%	-4%	5%	5%	u	-1%
CCC1CCc2sc(C(=O)NCC3CCCO3)cc2C1 (stereo not given)	2.8µM*	1.8µM*	5.4µM*	u	u	x
Cc1cc(C)n(-c2cc(N3CCN(C(=O)c4ccc(C(C)(C)C)cc4)CC3)ccc2[N+](=O)[O-])n1	-3%	0%	u	-6%	u	-64%
COc1ccccc1N(C)S(=O)(=O)c1ccc(C(=O)Nc2nnc(C)s2)cc1	1%	4%	-6%	-15%	1%	x
Cc1ccc(-n2c(C)cc(C(=O)COC(=O)C3=NNC(=O)CC3)c2C)cc1	-2%	1%	17µM*	18%	17%	-25%
Cc1ccc(-n2c([O-])nc(-[n+]3ccccc3)c2C=O)cc1	-4%	0%	5%	-3%	16%	-6%
C/C(=N\NC(=O)c1ccc(F)cc1)c1ccccn1	u	-32%	8.5µM*	5.2µM*	u	x
Cc1ccc(C(=O)NCC(=O)OCc2csc(-c3ccccc3)n2)cc1	13%	-7%	u	u	u	u
CCc1ccc(NC(=O)CSc2nc3ccccc3c(=O)n2CCC(=O)NC2CCCCC2)cc1	x	x	-3%	x	x	x
O=C(c1ccc(COc2ccc(Cl)cc2)cc1)N1CCCCC1	u	u	12µM*	u	u	12%
COc1ccc(/C=C/C(=O)/C=C/c2ccc(OC)cc2OC)c(OC)c1	x	x	x	x	x	0%
O=S(=O)(c1cccc(-c2cn3cccnc3n2)c1)N1CCCCCC1	0%	8%	2%	-19%	-4%	-15%

Screens: PubChem BioAssay, National Center for Advancing Translational Sciences (NCATS)
